Laboratory results: PubChem BioAssay AID1159580 (chemical genetic matrix, 2015)
About 2,000 (36%) of roughly 5,500 compounds were called active. About 18% were inconclusive and are not listed. No stated cut-off is given here; in the data, active means normalized growth mostly below about 0.91 (no sharp cut-off); inconclusive means no clear call, values can overlap the other calls; inactive means mostly above about 0.92. Some of the results follow.

Experiment: chemical genetic growth profiling, strain panel (AID 1159580);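 further: tested at 20 µM; growth read once vehicle control cultures reached saturation at 30 °C; 1 = growth at the plate median or of vehicle wells; lower values mean less growth of the strain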
Settings: S. cerevisiae deletion strains, growth OD

Measured: normalized growth

CC(=O)Nc1ccc(S(=O)(=O)Nc2onc(C)c2C)cc1
inactive: locus YAL021C, strain ccr4, active compounds read low 0.984 | locus YAL026C, strain drs2, active compounds read low 0.976 | locus YAL030W, strain snc1, active compounds read low 0.98 | locus YBL061C, strain skt5, active compounds read low 0.969 | locus YBR009C, strain hhf1, active compounds read low 0.959 | locus YBR023C, strain chs3, active compounds read low 0.97 | locus YBR171W, strain sec66, active compounds read low 0.965 | locus YBR231C, strain swc5, active compounds read low 0.981 | locus YBR279W, strain paf1, active compounds read low 0.968 | locus YCL011C, strain gbp2, active compounds read low 0.973 | locus YCL016C, strain dcc1, active compounds read low 0.969 | locus YCL061C, strain MRC1, active compounds read low 0.985 | locus YCL069W, strain vba3, active compounds read low 0.972 | locus YCR088W, strain abp1, active compounds read low 0.965 | locus YDL005C, strain med2, active compounds read low 0.969 | locus YDL040C, strain nat1, active compounds read low 0.969 | locus YDR001C, strain nth1, active compounds read low 0.963 | locus YDR069C, strain doa4, active compounds read low 0.962 | locus YDR137W, strain rgp1, active compounds read low 0.959 | locus YDR159W, strain sac3, active compounds read low 0.946 | locus YDR195W, strain ref2 0.948 | locus YDR297W, strain sur2, active compounds read low 0.967 | locus YDR334W, strain swr1, active compounds read low 0.975 | locus YDR335W, strain msn5, active compounds read low 0.972 | locus YDR392W, strain spt3, active compounds read low 0.929 | locus YEL003W, strain gim4, active compounds read low 0.974 | locus YEL037C, strain rad23, active compounds read low 0.971 | locus YEL061C, strain CIN8 (second series), active compounds read low 0.956 | locus YER015W, strain faa2, active compounds read low 0.986 | locus YER016W, strain bim1, active compounds read low 0.96 | locus YER111C, strain swi4, active compounds read low 0.975 | locus YER155C, strain BEM2 (second series), active compounds read low 0.971 | locus YFR010W, strain ubp6, active compounds read low 0.959 | locus YGL167C, strain pmr1, active compounds read low 0.968 | locus YGL173C, strain kem1, active compounds read low 0.969 | locus YGL227W, strain vid30, active compounds read low 0.966 | locus YGL240W, strain doc1, active compounds read low 0.981 | locus YGL253W, strain hxk2, active compounds read low 0.994 | locus YHR013C, strain ard1, active compounds read low 0.963 | locus YHR027C, strain rpn1, active compounds read low 0.989 | locus YHR030C, strain SLT2, active compounds read low 0.975 | locus YHR079C, strain IRE1, active compounds read low 0.968 | locus YHR142W, strain chs7, active compounds read low 0.965 | locus YJL092W, strain hpr5, active compounds read low 0.971 | locus YJL095W, strain BCK1 (second series), active compounds read low 0.975 | locus YJL095W, strain BCK1, active compounds read low 1 | locus YJL115W, strain asf1, active compounds read low 0.964 | locus YJL129C, strain trk1, active compounds read low 0.983 | locus YJL154C, strain vps35, active compounds read low 0.965 | locus YJL164C, strain tpk1, active compounds read low 0.982 | locus YJL166W, strain qcr8, active compounds read low 0.983 | locus YJL187C, strain SWE1, active compounds read low 0.97 | locus YJR066W, strain TOR1, active compounds read low 0.908 | locus YKL160W, strain elf1, active compounds read low 0.984 | locus YKR026C, strain gcn3, active compounds read low 0.967 | locus YKR091W, strain srl3, active compounds read low 0.977 | locus YLL001W, strain dnm1, active compounds read low 0.951 | locus YLL026W, active compounds read low 0.961 | locus YLL041C, strain sdh2, active compounds read low 0.978 | locus YLR027C, strain aat2, active compounds read low 0.973 | locus YLR113W, strain HOG1, active compounds read low 0.975 | locus YLR221C, strain rsa3, active compounds read low 0.987 | locus YLR258W, strain gsy2, active compounds read low 0.971 | locus YLR262C, strain YPT6 (second series), active compounds read low 0.98 | locus YLR320W, strain mms22, active compounds read low 0.972 | locus YLR342W, strain FKS1, active compounds read low 0.974 | locus YLR357W, strain rsc2, active compounds read low 0.951 | locus YLR370C, strain arc18, active compounds read low 0.957 | locus YLR384C, strain iki3, active compounds read low 0.962 | locus YML120C, strain ndi1, active compounds read low 0.988 | locus YMR058W, strain fet3, active compounds read low 0.971 | locus YMR125W, strain sto1, active compounds read low 0.937 | locus YMR129W, active compounds read low 0.979 | locus YMR205C, strain PFK2, active compounds read low 0.936 | locus YMR231W, strain pep5, active compounds read low 0.969 | locus YNL071W, strain lat1, active compounds read low 0.975 | locus YNL183C, strain NPR1, active compounds read low 0.926 | locus YNL209W, strain ssb2, active compounds read low 0.975 | locus YNL248C, strain rpa49, active compounds read low 1.02 | locus YNL322C, strain KRE1 (second series), active compounds read low 0.98 | locus YNR049C, strain mso1, active compounds read low 0.969 | locus YOR001W, strain rrp6, active compounds read low 0.985 | locus YOR070C, strain gyp1, active compounds read low 0.977 | locus YOR080W, strain dia2, active compounds read low 0.954 | locus YOR083W, strain WHI5, active compounds read low 0.997 | locus YOR106W, strain vam3, active compounds read low 0.996 | locus YOR231W, strain MKK1, active compounds read low 0.989 | locus YOR265W, strain rbl2, active compounds read low 0.973 | locus YOR270C, strain vph1, active compounds read low 0.922 | locus YOR290C, strain snf2, active compounds read low 0.964 | locus YPL051W, strain arl3, active compounds read low 0.985 | locus YPL078C, strain atp4, active compounds read low 0.981 | locus YPL106C, strain sse1, active compounds read low 0.97 | locus YPL240C, strain hsp82, active compounds read low 0.99 | locus YPL256C, strain CLN2, active compounds read low 0.955
